The source of these data is PubChem BioAssay AID651791 (National Center for Advancing Translational Sciences (NCATS), 2012).

Records with an inconclusive call do not appear. The source made the active and inactive calls. Calls come from the whole dose curve; as a rule, active = well fitted inhibition curve with a large enough effect; inconclusive = small, poorly fitted or top-dose-only effect; inactive = no such curve, though single readings can be large or run the other way.
Potency is the fitted concentration of half-maximal effect.

This experiment is described as follows: InCell qHTS Assay for Inhibitors of the mTORC1 Signaling Pathway in MEF (Tsc2-/-, p53-/-) Cells: Hit Validation.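 Note: phospho-S6 Ser235/236 signal normalized to propidium iodide cell count per well; nearly all actives have a fitted effect of over 75% in size.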 The settings on record: phospho-rpS6 immunofluorescence, 24 h; activity change, negative = inhibition: at 38.3 µM (top of the series). Background: In qHTS, concentration-response curves come from the screen itself.
On to `Cc1ccc(NC(=O)CSc2nc(-c3ccco3)cc(C(F)(F)F)n2)cc1C`, for which the activity change, negative = inhibition was -100%.

With `CCOc1ccccc1NC(=O)CSc1cc(=O)n(CC)c2ccccc12`, the activity change, negative = inhibition is -100%. Still for that read-out and setting: then `CCOc1cccc(C2CC(=O)Nc3cc4c(cc32)OCCO4)c1` (configuration not stated), with -14.6%; and `Cc1ccc(-c2nn(C)c(=O)c3ccccc23)cc1S(=O)(=O)NCCCN(C)C`, with -100%; and `COc1ccccc1C(=O)Nc1ccc(-c2cc(C(F)(F)F)nn2-c2ccccc2)cc1`, with -100%. As to `COc1cc(O)ccc1-c1nc2ccc(Br)cn2c1Nc1ccccc1C`, the activity change, negative = inhibition was -100%. Take `CCOC(=O)c1c(C)[nH]c(CCC(=O)Nc2cc(C)ccc2OC)c1C`: the activity change, negative = inhibition was -100%. As for `Cc1ccc(S(=O)(=O)c2nc(-c3ccco3)oc2SC(C)c2ccccc2)cc1` (configuration not stated), the activity change, negative = inhibition is -100%. `Cc1ccc(CN(Cc2cccn2-c2nnc(N3CCCC3=O)s2)C(=O)Nc2ccccc2C(F)(F)F)cc1`: the activity change, negative = inhibition was -100%. With `CCCCN(CC)CCNC(=O)C1CCN(c2nnc(C)c3c(C)n(-c4ccc(C)cc4)nc23)CC1`, the activity change, negative = inhibition is -100%. The same measure, in the same setting: the value for `COCCCNc1ncnc2c1cnn2-c1ccc(F)cc1` was -100%; that for `Cc1cccc(C)c1Nc1sc(C(=O)c2ccccc2)c(N)c1S(=O)(=O)c1ccccc1` was -100%; that for `CC(C)c1ccc(NS(=O)(=O)c2ccc3nc(-c4ccccc4)[nH]c3c2)cc1` was -100%. Turning to `CCn1c(=N)n(CCOc2ccc(Br)cc2)c2ccccc21`, the Potency was 14.7 µM (active). With `CC(C)CCNC(=O)Nc1ccc2c(c1)N(C)C(=O)c1ccccc1S2`, the activity change, negative = inhibition was -100%. `COc1ccccc1NC(=O)CSc1ccc(-c2ccccn2)nn1`: the activity change, negative = inhibition is -100%. With `COc1ccc(N(Cc2ccccc2)C(=O)c2nc(S(C)(=O)=O)ncc2Cl)cc1`, the Potency was 3.69 µM (active). Consider `Cc1ccc(-c2nc3sccn3c2Nc2ccc(C)c(C)c2)cc1`, for which the activity change, negative = inhibition was -100%. Still for that read-out and setting: the value for `COCc1oc2ccc(NS(=O)(=O)c3ccc(C)cc3)cc2c1C(=O)OC` was -6.75%; that for `Cc1cccc(N(C)S(=O)(=O)c2ccc(-c3cc(C)no3)s2)c1` was -9.17%. Turning to `COC(=O)c1ccccc1NC(=O)c1nc(S(=O)(=O)Cc2cccc(C)c2)ncc1Cl`, the Potency was 3.69 µM (active).

Turning to `CCOc1ccccc1NC(=O)Cn1c(=O)n(CCC(=O)NCc2ccc3c(c2)OCO3)c(=O)c2ccccc21`, the activity change, negative = inhibition was -100%.

For the molecule `CCOC(=O)c1c(NC(=O)c2cc(CC)on2)sc(C(C)=O)c1C`, the activity change, negative = inhibition was -100%. On the same count and under the same terms, then `Cc1ccc2c(c1)cc(C(=O)Nc1ccccc1C)n2C`, with -18.6%.

As for `Cc1cc(C)cc(NC(=O)c2cnn(-c3ccc(C)c(C)c3)c2C2CCNCC2)c1`, the activity change, negative = inhibition is -19.5%.

`Cc1c(C(=O)OC2CCCCC2)[nH]c2c1C(=O)CC(c1ccccc1Cl)C2` (configuration not stated): the activity change, negative = inhibition was -100%. As to `Cc1cc(NC(=O)c2ccco2)cc(-c2nc3cc(Cl)ccc3o2)c1O`, the activity change, negative = inhibition is -4.63%. Regarding `Cc1cccc(N2CCN(c3ncnc4c3nc3n4CCCCC3)CC2C)c1` (configuration not stated), the Potency is 5.85 µM (active).

Take `CCOC(=O)c1ccc(N2C(=O)c3n[nH]c(C)c3C2c2cccc(Br)c2)cc1` (configuration not stated): the activity change, negative = inhibition is -100%.

Regarding `CCNS(=O)(=O)c1cc(-c2nnc(Nc3cccc(C(F)(F)F)c3)c3ccccc23)ccc1C`, the activity change, negative = inhibition was -100%.

In the case of `CCS(=O)(=O)c1ncc(Cl)c(C(=O)N(Cc2ccccc2)Cc2ccco2)n1`, the Potency was 3.69 µM (active). Turning to `O=C(Cn1cc(SCc2ccccc2)c2ccccc21)N1CCCCCC1`, the activity change, negative = inhibition was -100%. Still for that read-out and setting: then `COc1ccc(Cn2c(C(=O)O)c(CNCc3ccc(SC)cc3)c3ccc(OC)cc32)cc1`, with -100%; and `CCCc1oc2ccc(NS(=O)(=O)c3ccc(OCC)cc3)cc2c1C(=O)OCC`, with -100%.

`COc1ccccc1C1C=C(c2ccc(Cl)cc2)Nc2nc(-c3ccc(Cl)cc3)nn21` (configuration not stated): the activity change, negative = inhibition is -100%. With `Cc1cc(C)c(NC(=O)Cn2c(=O)n(Cc3ccc(C(=O)NCc4ccc5c(c4)OCO5)cc3)c(=O)c3ccccc32)c(C)c1`, the Potency was 3.29 µM (active).

Regarding `O=C(NCc1ccccc1Cl)C(=O)NCC(c1cccs1)S(=O)(=O)c1cccs1` (configuration not stated), the activity change, negative = inhibition is -100%.
